# Reference: PubChem BioAssay (NCATS)
# Values joined by “and” are separate entries in the source; they are usually repeats but may differ in a detail not shown here. Equal entries are not always repeated. Records with an inconclusive call do not appear. Values without a mark were called inactive. Calls follow the shape of the dose curve; as a rule, active = well fitted curve in the direction sought with a large enough effect; inconclusive = small, poorly fitted or top-dose-only effect, or another doubt; inactive = no such curve, though single readings can be large or run the other way.
# Experiment: qHTS Assay for Identifying Gametocytocidal Compounds (AID 743244);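 also: actives lower the fluorescent signal which means gametocytes are killed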
# Conditions: P. falciparum 3D7 stage III-V gametocytes, alamarBlue, 72 h; max response: stronger effect = lower value
# Summary of the method: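 P. falciparum 3D7 stage III–V gametocytes (20,000 cells/well) were exposed to compounds for 72 h at 37 °C, 5% CO2. AlamarBlue was then added for 24 h; decreased resorufin fluorescence (Ex 525/Em 598 nm) indicated loss of viability.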
# % is scaled to controls: 0 for no effect and ±100 for the full control effect.
row,Structure (SMILES),max response
1,CCOC(=O)c1ccccc1O,-3.35% and 9.79%
2,CN(C)CCn1nnnc1SCC1=C(C(=O)O)N2C(=O)[C@@H](NC(=O)Cc3csc(N)n3)[C@H]2SC1,19.2%
3,CCCSc1ccc2nc(NC(=O)OC)[nH]c2c1,0.499%
